In PubChem BioAssay (NCATS):
Inconclusive results are not listed. A number with no mark means an inactive call. Active and inactive are the calls of the source. The call rests on the fitted dose curve; in most records, active means well fitted cell-killing curve with a large enough effect; inconclusive means small, poorly fitted or top-dose-only effect, or effect the other way; inactive means flat fitted curve, though single readings scatter.

Assay: Identifying Small Molecule Inhibitors of Pancreatic Cancer Stem Cells (SN12C, Spheroid) (AID 1259360);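 on viability (% of control): 100% = DMSO-treated cells and 0% = wells without cells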
Settings: Potency: SN12C spheroid viability; series mostly up to 46.1 µM; viability (% of control): at the top concentration
Text: Progenitor-like cancer cells, often referred to as cancer stem cells (CSC), are believed to be the drivers of therapeutic resistance and rapid recurrence. CSCs are postulated to reside in specific niches characterized by low oxygen tension, limited nutrient supply, and high redox load. Selectively targeting CSC, alone or in combination with cytotoxic agents, as a means to produce durable remissions is an appealing concept. Modeling these cells in in vitro setting is an important step in finding new therapies and/or targets. Multiple reports highlight that forcing cells in culture into 3-dimensionaly architectures (spheroids) re-establishes key progenitor-like transcriptional signatures. Pancreatic cancer is among the diseases with the most dismal outlook which is driven, largely, by recurance following front-line therapies. […] In hopes of deriving new insight into the targeting of these pancreatic CSCs we examined three established pancreatic cancer cell lines in cytotoxicity assays versus a collection of approved and investigational drugs. Importantly, we screened these lines as traditional monolayer (2D) and spheroid (3D) formats to gain an appreciation of agents with differential activity.
Multicellular tumor spheroids from Panc1, MiaPaCa-2, and the primary low-passage tissue culture line SB.06 were seeded in stem cell media (SCM) in nonadherent 6-well plates coated with hydrogel (Corning Life Sciences, Chelmsford, Mass) and pancreatic spheres generated for 14 days before screening. Cells were seeded into 1536-well solid-bottom white tissue culture treated Greiner Bio One Plates (789173-F) using a MultiDrop Combi (Thermofisher Scientific) dispenser and a small sterile cassette. One column was media alone to be used as a :"no cells" control. The plates were then covered with sterilized stainless steel gasketed lids from Kalypsys. After allowing cells to attach for 4 hours, 23 nL of test compound or control (negative control DMSO and positive control 9.2 uM Bortezomib-final) were added from a 1536-well polypropylene compound source plate to each well using a 1536 head pin tool from Kalypsys. Cells were then incubated for 48 hours at 37C, 95% relative humidity and 5% CO2. After 48 hours, plates were removed from the incubator and 3 uL of CellTiter-Glo (Promega) was added using an Aurora Flying Reagent Dispenser Bioraptor. Plates were incubated at room temperature for 10 minutes prior to reading the luminescence on the Viewlux (PerkinElmer). The relative luciferase units are used to calculate the percent activity using the activity of DMSO in the cells and no cells columns for normalization of no inhibition and full inhibition respectively.
Potency means the concentration at half of the fitted maximal effect.

Row | Structure (SMILES) | viability (% of control) | Potency
1 | O=C(O)c1ccc(-c2cc3cccnc3c(-c3ccc4nonc4c3)n2)cc1 | 102% | –
2 | CC(C)(C)C(=O)Oc1ccc2c(c1)nc(NC(=O)c1cccc([N+](=O)[O-])c1)n2CCCO | 81.1% | –
3 | Clc1ccc(-c2nc3sccn3c2C=NOCc2ccc(Cl)c(Cl)c2)cc1 | 96.1% | –
4 | O=C(Nc1cc(Cl)cc2c1[nH]c1cnccc12)c1cccnc1 | 102% | –
5 | CS(=O)c1ccc(-c2nc(-c3ccc(F)cc3)c(-c3ccncc3)[nH]2)cc1 (stereo not given) | 95.2% | –
6 | COc1cc(N2CCC(N3CCN(C)CC3)CC2)ccc1Nc1ncc(Cl)c(Nc2ccccc2S(=O)(=O)C(C)C)n1 | – | 20.9 µM (active)
7 | CC(C)(C(=O)NCC(F)(F)C(F)(F)F)C(=O)N[C@@H]1C(=O)Nc2ccccc2-c2ccccc21 | 106% | –
8 | CN(C)Cc1ccc(-c2nc3cccc4c3n2CCNC4=O)cc1 | 101% | –
9 | CN1CCN(CCOc2cc(OC3CCOCC3)c3c(Nc4c(Cl)ccc5c4OCO5)ncnc3c2)CC1 | – | 18.7 µM (active)
10 | CCOC(CN1C(=O)[C@](CC(=O)Nc2ccc(C)cc2)(NC(=O)Nc2ccc(C)cc2)c2ccccc21)OCC | – | 18.7 µM (active)
11 | COc1ccc(C2CC(c3ccccc3)=NN2c2ccc(S(N)(=O)=O)cc2)cc1 (stereo not given) | 106% | –
12 | CO[C@H]1C=CC=C(C)C(=O)NC2=CC(=O)C(NCCN(C)C)=C(C[C@@H](C)C[C@H](OC)[C@@H](O)[C@@H](C)C=C(C)[C@@H]1OC(N)=O)C2=O | – | 0.0059 µM (active)
13 | OC[C@H]1O[C@@H](n2cnc3c2NC=NC[C@@H]3O)C[C@H]1O | 92.9% | –
14 | CC(C)(C)COc1ccc(-n2cc(C(=O)O)cn2)cc1C#N | 97.3% | –
15 | CC(C)(C)c1cc(C(=O)O)c(NC(=O)Nc2ccc3[nH]ncc3c2)s1 | 103% | –
16 | CC(C)[C@H](CO)Nc1nc(Nc2ccc(C(=O)O)c(Cl)c2)c2ncn(C(C)C)c2n1 | 108% | –
17 | O=C(N[C@@H](c1ccccc1)[C@@H]1CCCCN1)c1cccc(C(F)(F)F)c1Cl | 106% | –
18 | CC1=C(/C=C/C(C)=C/C=C/C(C)=C/C(=O)Nc2ccc(O)cc2)C(C)(C)CCC1 | – | 23.5 µM (active)
19 | CO[C@@H](C(=O)N1Cc2[nH]nc(NC(=O)c3ccc(N4CCN(C)CC4)cc3)c2C1)c1ccccc1 | 95.8% | –
20 | O=C1C(Cl)=C(NCCN2CCOCC2)C(=O)c2ncccc21 | – | 14.8 µM (active)
